The results in this text go back to PubChem BioAssay (EPA / NIEHS).

The target of assay [1] is Paired box protein Pax-6 (Homo sapiens) (UniProt P26367). The experiment in a line: ATG_Pax6_CIS: Attagene CIS-FACTORIAL HepG2 Assay for human Paired Box 6 (PAX6) (AID 2282956). Conditions: HepG2 CIS-FACTORIAL PAX6 reporter transcription, RNA readout; actives raise or lower the signal. In a few lines:
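Fluorescent RT-PCR products separated by capillary electrophoresis report PAX6-linked promoter mRNA in HepG2 cells 24 h post-dose. Curves fitted bidirectionally, DMSO as negative control.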

Assay [2] is described as follows: ATG_PXRE_CIS: Attagene CIS-FACTORIAL HepG2 Assay for human Pregnane X Receptor Element (PXRE) (AID 2282957). The settings on record: HepG2 Attagene CIS-FACTORIAL PXRE reporter, mRNA; actives raise or lower the signal. In a few lines: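 Reporter transcripts under endogenous PXR-responsive cis-regulation quantified from total RNA of transfected HepG2 cells 24 h post-dosing, via RT-PCR with fluorescent primer extension and capillary electrophoresis. Gain or loss of signal fitted against DMSO baseline.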

Assay [3] is described as follows: ATG_PPRE_CIS: Attagene CIS-FACTORIAL HepG2 Assay for human Peroxisome Proliferator-activated Response Element (PPRE) (AID 2282958). Conditions: HepG2 PPRE cis-element reporter, Attagene transcription factor profiling; actives raise or lower the signal. In a few lines: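 PPRE activity in HepG2: transient cis-reporter transfection, 24 h compound incubation, reporter mRNA by RT-PCR and CE fluorescence; gain/loss fitted against DMSO.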

A short description of assay [4]: ATG_RORE_CIS: Attagene CIS-FACTORIAL HepG2 Assay for human RAR-related Orphan Receptor Element (RORE) (AID 2282959). The settings on record: HepG2 Attagene cis-factorial RORE reporter, mRNA; actives raise or lower the signal. A digest of the protocol:
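A 24-hour exposure of transfected HepG2 hepatoma cells precedes RNA isolation and reporter RT-PCR. Labeled products are digested with HpaI and resolved by capillary electrophoresis, with gain or loss of signal scored relative to DMSO.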

A short description of assay [5]: ATG_Sox_CIS: Attagene CIS-FACTORIAL HepG2 Assay for human SRY-box transcription factor (SOX) (AID 2282960). The settings on record: HepG2 Attagene cis-factorial SOX reporter, mRNA; actives raise or lower the signal. In a few lines: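 HepG2, cis reporter units, 24 h exposure. Reporter mRNA: RT-PCR → FAM labelling → HpaI → CE fluorescence. Bidirectional fit vs DMSO.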

For assay [6], the target named is Transcription factor Sp1 (Homo sapiens) (UniProt P08047). The experiment in a line: ATG_Sp1_CIS: Attagene CIS-FACTORIAL HepG2 Assay for human Specificity Protein 1 (Sp1) (AID 2282961). The settings on record: HepG2 Sp1 cis-reporter transcription, actives raise or lower the signal. In a few lines: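 Liver-derived HepG2 cells, cis-element reporter library, 24 h treatment; RNA isolated, cDNA amplified with reporter-specific primers, FAM-labeled fragments sized on capillary analyzer. DMSO baseline, bidirectional curve fit.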

Assay [7] is described as follows: ATG_SREBP_CIS: Attagene CIS-FACTORIAL HepG2 Assay for human Sterol Regulatory Element Binding (SREBP) (AID 2282962). The settings on record: HepG2 Attagene cis-factorial SREBP reporter, mRNA; actives raise or lower the signal. In a few lines: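 Endogenous factor activity is measured in HepG2 through multiplexed reporter units under cis-element control. Following a 24 h incubation, reporter transcripts are reverse-transcribed, PCR-amplified and sized by capillary electrophoresis; activity is fitted in both directions relative to DMSO.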

Assay [8] addresses Signal transducer and activator of transcription 3 (Homo sapiens) (UniProt P40763). The experiment in a line: ATG_STAT3_CIS: Attagene CIS-FACTORIAL HepG2 Assay for human Signal Transducer and Activator of Transcription 3 (STAT3) (AID 2282963). The settings on record: HepG2, Attagene cis-factorial STAT3 reporter transcription; actives raise or lower the signal. A digest of the protocol: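 Fluorescence intensity of 6-FAM-labelled reporter fragments, separated by capillary electrophoresis after RT-PCR, gave the signal. Cells were HepG2 transfected with cis-element reporter units and treated 24 h; fitting was bidirectional relative to DMSO.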

Assay [9] in a line: ATG_TA_CIS: Attagene CIS-FACTORIAL HepG2 Assay for human TA Basal Promoter (AID 2282964). The settings on record: HepG2 Attagene CIS-factorial TA basal promoter reporter; actives raise or lower the signal. A digest of the protocol: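 Background internal-marker endpoint from a 52-component HepG2 cis-reporter panel. Cells treated 24 h; reporter transcripts quantified via RT-PCR and CE fluorescence against DMSO baseline.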

A short description of assay [10]: ATG_TCF_b_cat_CIS: Attagene CIS-FACTORIAL HepG2 Assay for human T-Cell-Factor with beta-catenin (TCF/b-cat) (AID 2282965). Conditions: HepG2 TCF/beta-catenin cis-reporter transcription, actives raise or lower the signal. In a few lines:
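Cells of the HepG2 line carry transiently transfected reporter units whose promoters respond to endogenous factors. Twenty-four hours post-dosing, reporter mRNA induction is measured by fluorescent RT-PCR and capillary electrophoresis, with DMSO as baseline.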

Assay [11] can be described thus: ATG_TAL_CIS: Attagene CIS-FACTORIAL HepG2 Assay for human TAL Basal Promoter (AID 2282966).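 Further: background control endpoint measuring basal TAL promoter reporter mRNA not a specific factor.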 Conditions: HepG2 Attagene cis-factorial TAL promoter reporter; actives raise or lower the signal. In a few lines:
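Background-control endpoint: basal TAL promoter reporter transcripts in transiently transfected HepG2, measured 24 h after dosing. Read-out by RT-PCR with fluorescent primer extension and capillary electrophoresis; gain or loss of signal fitted relative to DMSO.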

A short description of assay [12]: ATG_TGFb_CIS: Attagene CIS-FACTORIAL HepG2 Assay for human Transforming Growth Factor (TGF) (AID 2282967). Conditions: HepG2 Attagene CIS TGFb reporter, mRNA transcription; actives raise or lower the signal. In a few lines:
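Liver HepG2 line, cis-factorial reporter panel, 24 h dosing. Quantitation: RT-PCR products labeled with 6-FAM, cut with HpaI, resolved by capillary electrophoresis; DMSO-referenced bidirectional analysis.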

Assay [13] concerns the target Nuclear receptor subfamily 1 group I member 3 (Homo sapiens) (UniProt Q14994). The assay is described as follows: ATG_CAR_TRANS: Attagene TRANS-FACTORIAL HepG2 Assay for human Constitutive Androstane Receptor (CAR) (AID 2282969; active means hit-call score of the fitted dose curve at least 0.9, where 1 is the maximum;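 further: activators raise reporter mRNA above DMSO so AC50 marks induction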). The settings on record: HepG2 Attagene TRANS-FACTORIAL CAR reporter. In a few lines:
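Transiently transfected HepG2, multiplex TRANS reporters (CAR-Gal4 chimera driving GAL4-UAS reporter). 24 h dosing. Readout: reporter transcript by RT-PCR + capillary electrophoresis, fluorescence intensity; positive direction vs DMSO.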

Assay [14] deals with Steroid hormone receptor ERR1 (Homo sapiens) (UniProt P11474). The experiment in a line: ATG_ERRa_TRANS: Attagene TRANS-FACTORIAL HepG2 Assay for human Estrogen-Related Receptor alpha (ERRa) (AID 2282971; active means hit-call score of the fitted dose curve at least 0.9, where 1 is the maximum). Conditions: HepG2 Attagene TRANS reporter, ERRa transactivation. A digest of the protocol: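 Reporter transcripts from ERRa-Gal4 chimera activity measured in transiently transfected human HepG2 cells 24 hours after dosing, using RT-PCR with 6-FAM primer extension, HpaI digestion and capillary electrophoresis; DMSO is baseline.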

In assay [15] the target is X-box-binding protein 1 (Homo sapiens) (UniProt P17861). The assay is described as follows: ATG_Xbp1_CIS: Attagene CIS-FACTORIAL HepG2 Assay for human X-box Binding Protein 1 (XBP1) (AID 2282972). The settings on record: HepG2 XBP1 cis-element reporter, Attagene multiplex; actives raise or lower the signal. A digest of the protocol:
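Multiplexed cis-reporter readout in transfected HepG2 liver cells. Exposure lasted 24 hours. Activity in either direction was fitted against DMSO as negative control and baseline.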

The target of assay [16] is Estrogen-related receptor gamma (Homo sapiens) (UniProt P62508). The assay is described as follows: ATG_ERRg_TRANS: Attagene TRANS-FACTORIAL HepG2 Assay for human Estrogen-Related Receptor gamma (ERRg) (AID 2282977; active means hit-call score of the fitted dose curve at least 0.9, where 1 is the maximum;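 further: hits increase reporter signal over DMSO so potencies reflect activators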). The settings on record: HepG2 Attagene TRANS reporter, ERRg transactivation. In a few lines: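 Exogenous NR-Gal4 chimera activity measured as reporter transcript induction after 24 h in transiently transfected HepG2 cells. RNA reverse-transcribed, PCR-amplified, 6-FAM-labelled and resolved by capillary electrophoresis; increase over DMSO baseline.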

Assay [17] in a line: ATG_VDRE_CIS: Attagene CIS-FACTORIAL HepG2 Assay for human Vitamin D Receptor Element (VDRE) (AID 2282968). The settings on record: HepG2 VDRE cis-reporter transcription, actives raise or lower the signal. A digest of the protocol:
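Compounds were applied for 24 h to HepG2 cells transfected with promoter-regulated reporter units. Total RNA was reverse-transcribed, and reporter amplicons were fluorescently labelled and sized by capillary electrophoresis.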

A short description of assay [18]: ATG_GAL4_TRANS: Attagene TRANS-FACTORIAL HepG2 Assay for GAL4 (Internal Marker) (AID 2282976; active means hit-call score of the fitted dose curve at least 0.9, where 1 is the maximum). The settings on record: HepG2 Attagene TRANS GAL4 internal marker reporter. A digest of the protocol:
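In transfected human HepG2 liver cells dosed 24 h, GAL4 reporter mRNA serves as a baseline marker. Detection by RT-PCR with fluorescent capillary electrophoresis, activity fitted upward relative to DMSO.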

A short description of assay [19]: ATG_M_19_TRANS: Attagene TRANS-FACTORIAL HepG2 Assay for M19 Transcription Factor (Internal Marker) (AID 2282974; active means hit-call score of the fitted dose curve at least 0.9, where 1 is the maximum). The settings on record: HepG2 Attagene TRANS-FACTORIAL M19 internal marker reporter. A digest of the protocol: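 Transfected HepG2 (GAL4-UAS MRTUs), 24 h compound, TriZol RNA, DNase-treated RT, reporter PCR, FAM label, HpaI digest, CE fluorescence; gain vs DMSO.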

In assay [20] the target is Estrogen receptor (Homo sapiens) (UniProt P03372). The experiment in a line: ATG_ERa_TRANS: Attagene TRANS-FACTORIAL HepG2 Assay for human Estrogen Receptor alpha (ERa) (AID 2282970; active means hit-call score of the fitted dose curve at least 0.9, where 1 is the maximum). Conditions: HepG2 Attagene TRANS ERa GAL4 reporter, mRNA. In a few lines: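 Reporter transcripts were measured 24 h after dosing by RT-PCR with fluorescent primer extension and capillary electrophoresis. The system is transiently transfected HepG2 expressing exogenous NR-Gal4 chimeras driving GAL4-UAS reporters; DMSO is the baseline.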

Records with an inconclusive call do not appear. Calls of active or inactive are those of the source. How the source made its calls, unless noted: active means hit-call score of the fitted dose curve at least 0.9, where 1 is the maximum; inactive means score below 0.9.

Sequence of X-box-binding protein 1 (Homo sapiens) (P17861 whole entry, looked up): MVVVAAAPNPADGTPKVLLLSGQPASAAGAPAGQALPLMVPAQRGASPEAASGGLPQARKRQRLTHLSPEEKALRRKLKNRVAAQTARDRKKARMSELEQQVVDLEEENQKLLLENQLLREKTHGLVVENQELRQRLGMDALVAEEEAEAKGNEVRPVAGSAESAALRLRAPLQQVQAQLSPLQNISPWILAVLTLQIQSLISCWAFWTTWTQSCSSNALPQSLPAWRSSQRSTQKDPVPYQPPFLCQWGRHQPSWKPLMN
Sequence of Signal transducer and activator of transcription 3 (Homo sapiens) (P40763 whole entry, looked up, the tested form may be a part): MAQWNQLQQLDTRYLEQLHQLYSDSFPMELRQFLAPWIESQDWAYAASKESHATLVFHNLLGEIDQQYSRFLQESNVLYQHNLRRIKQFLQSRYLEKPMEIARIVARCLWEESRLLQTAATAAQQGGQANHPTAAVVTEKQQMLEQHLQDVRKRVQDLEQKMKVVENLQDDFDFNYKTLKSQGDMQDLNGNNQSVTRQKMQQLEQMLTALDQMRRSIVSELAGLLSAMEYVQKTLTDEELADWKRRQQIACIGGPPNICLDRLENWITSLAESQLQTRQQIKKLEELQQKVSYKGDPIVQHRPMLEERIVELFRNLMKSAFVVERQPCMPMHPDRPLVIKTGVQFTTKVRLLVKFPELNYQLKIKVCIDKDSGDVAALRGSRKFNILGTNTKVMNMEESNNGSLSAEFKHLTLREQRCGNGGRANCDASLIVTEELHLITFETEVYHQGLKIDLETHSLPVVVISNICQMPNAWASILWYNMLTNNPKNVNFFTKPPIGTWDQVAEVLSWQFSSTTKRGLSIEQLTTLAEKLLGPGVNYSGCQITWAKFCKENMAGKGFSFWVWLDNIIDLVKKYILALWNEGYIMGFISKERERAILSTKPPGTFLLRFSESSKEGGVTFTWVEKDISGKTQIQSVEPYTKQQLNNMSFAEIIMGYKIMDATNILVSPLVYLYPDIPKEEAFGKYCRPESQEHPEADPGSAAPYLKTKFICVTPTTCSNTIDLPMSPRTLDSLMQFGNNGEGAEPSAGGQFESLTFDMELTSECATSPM
Sequence of Nuclear receptor subfamily 1 group I member 3 (Homo sapiens) (Q14994 whole entry, looked up, the tested form may be a part): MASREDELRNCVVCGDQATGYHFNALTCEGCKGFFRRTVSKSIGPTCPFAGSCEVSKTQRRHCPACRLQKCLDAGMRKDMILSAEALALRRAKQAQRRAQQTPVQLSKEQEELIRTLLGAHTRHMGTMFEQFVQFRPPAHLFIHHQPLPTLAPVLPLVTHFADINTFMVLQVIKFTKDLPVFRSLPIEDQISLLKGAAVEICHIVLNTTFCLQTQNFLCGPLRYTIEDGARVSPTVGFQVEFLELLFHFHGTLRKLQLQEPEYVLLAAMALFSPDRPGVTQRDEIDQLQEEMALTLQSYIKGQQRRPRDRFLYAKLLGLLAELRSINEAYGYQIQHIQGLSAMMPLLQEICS
Sequence of Paired box protein Pax-6 (Homo sapiens) (P26367 whole entry, looked up): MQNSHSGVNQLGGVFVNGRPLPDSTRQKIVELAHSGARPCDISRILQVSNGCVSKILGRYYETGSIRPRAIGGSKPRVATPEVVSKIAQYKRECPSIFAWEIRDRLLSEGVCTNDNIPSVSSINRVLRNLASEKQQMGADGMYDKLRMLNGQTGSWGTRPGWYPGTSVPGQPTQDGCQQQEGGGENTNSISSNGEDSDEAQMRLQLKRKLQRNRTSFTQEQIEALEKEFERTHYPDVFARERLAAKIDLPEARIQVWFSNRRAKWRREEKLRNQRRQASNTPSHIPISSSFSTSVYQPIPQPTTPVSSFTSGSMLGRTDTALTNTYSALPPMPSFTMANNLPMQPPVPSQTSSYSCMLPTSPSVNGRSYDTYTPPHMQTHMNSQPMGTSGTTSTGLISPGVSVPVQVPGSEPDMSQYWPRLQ
Sequence of Steroid hormone receptor ERR1 (Homo sapiens) (P11474 whole entry, looked up, the tested form may be a part): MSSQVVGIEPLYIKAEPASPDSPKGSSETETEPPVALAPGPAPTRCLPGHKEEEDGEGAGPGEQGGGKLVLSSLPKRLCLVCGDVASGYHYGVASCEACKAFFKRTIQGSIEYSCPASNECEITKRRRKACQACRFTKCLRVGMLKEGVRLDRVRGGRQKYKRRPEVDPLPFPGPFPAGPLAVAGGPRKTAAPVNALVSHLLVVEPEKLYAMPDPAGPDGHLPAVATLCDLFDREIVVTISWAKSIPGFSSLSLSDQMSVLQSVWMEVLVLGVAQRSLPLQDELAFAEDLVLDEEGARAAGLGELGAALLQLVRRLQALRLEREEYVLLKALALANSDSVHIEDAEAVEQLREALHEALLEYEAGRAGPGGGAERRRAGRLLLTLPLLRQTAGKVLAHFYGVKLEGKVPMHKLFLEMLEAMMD
Sequence of Transcription factor Sp1 (Homo sapiens) (P08047 whole entry, looked up, the tested form may be a part): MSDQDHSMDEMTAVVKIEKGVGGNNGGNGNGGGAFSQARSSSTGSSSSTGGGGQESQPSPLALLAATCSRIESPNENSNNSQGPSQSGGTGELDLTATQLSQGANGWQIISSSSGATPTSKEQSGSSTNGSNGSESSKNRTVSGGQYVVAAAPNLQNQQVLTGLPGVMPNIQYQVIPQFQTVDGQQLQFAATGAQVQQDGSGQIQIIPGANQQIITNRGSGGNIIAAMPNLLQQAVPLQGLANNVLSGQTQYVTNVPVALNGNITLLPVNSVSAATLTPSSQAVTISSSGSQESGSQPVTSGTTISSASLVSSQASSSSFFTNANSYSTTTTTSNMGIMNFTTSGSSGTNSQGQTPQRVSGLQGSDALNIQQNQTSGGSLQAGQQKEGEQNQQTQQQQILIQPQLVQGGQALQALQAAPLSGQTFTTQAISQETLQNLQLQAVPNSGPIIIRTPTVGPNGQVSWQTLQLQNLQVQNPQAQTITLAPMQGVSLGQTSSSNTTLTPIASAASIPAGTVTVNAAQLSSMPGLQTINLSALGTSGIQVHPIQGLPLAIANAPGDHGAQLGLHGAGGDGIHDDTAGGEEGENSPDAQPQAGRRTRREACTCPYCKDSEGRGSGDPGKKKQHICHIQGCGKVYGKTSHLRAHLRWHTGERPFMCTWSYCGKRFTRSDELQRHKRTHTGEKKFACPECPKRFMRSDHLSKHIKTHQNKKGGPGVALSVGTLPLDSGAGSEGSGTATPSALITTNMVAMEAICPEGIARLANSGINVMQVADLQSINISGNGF
Sequence of Estrogen-related receptor gamma (Homo sapiens) (P62508 whole entry, looked up, the tested form may be a part): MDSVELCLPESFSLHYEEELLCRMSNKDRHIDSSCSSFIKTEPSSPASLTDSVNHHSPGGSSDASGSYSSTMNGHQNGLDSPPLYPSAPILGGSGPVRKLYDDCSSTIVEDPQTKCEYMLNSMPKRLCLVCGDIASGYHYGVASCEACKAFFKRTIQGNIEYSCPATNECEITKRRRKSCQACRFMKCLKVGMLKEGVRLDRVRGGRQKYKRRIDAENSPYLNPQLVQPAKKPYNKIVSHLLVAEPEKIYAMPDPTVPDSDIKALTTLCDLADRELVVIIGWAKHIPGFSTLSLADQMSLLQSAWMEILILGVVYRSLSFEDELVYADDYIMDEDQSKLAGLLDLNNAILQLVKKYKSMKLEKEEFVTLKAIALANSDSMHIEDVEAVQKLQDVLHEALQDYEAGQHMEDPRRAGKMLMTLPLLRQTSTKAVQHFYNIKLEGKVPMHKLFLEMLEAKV
Sequence of Estrogen receptor (Homo sapiens) (P03372 whole entry, looked up, the tested form may be a part): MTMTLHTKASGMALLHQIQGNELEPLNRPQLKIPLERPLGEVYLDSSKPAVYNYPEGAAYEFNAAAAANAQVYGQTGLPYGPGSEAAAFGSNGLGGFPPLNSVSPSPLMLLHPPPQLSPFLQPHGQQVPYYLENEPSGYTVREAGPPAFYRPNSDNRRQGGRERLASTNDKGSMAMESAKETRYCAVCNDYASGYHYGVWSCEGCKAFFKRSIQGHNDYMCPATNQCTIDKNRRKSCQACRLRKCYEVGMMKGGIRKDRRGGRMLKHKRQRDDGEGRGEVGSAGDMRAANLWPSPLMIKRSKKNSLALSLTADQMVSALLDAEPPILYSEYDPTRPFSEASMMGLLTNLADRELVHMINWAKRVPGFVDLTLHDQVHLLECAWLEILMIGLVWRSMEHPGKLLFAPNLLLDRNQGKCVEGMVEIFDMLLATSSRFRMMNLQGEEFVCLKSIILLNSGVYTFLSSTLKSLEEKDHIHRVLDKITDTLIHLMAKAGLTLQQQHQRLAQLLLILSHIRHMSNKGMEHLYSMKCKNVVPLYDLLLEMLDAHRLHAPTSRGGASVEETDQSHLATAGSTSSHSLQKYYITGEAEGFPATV

With `Nc1ccc(Oc2ccc(N)cc2)cc1`, the call in assay [1], in assay [2], in assay [3], in assay [4], in [5] and in assay [6] was inactive. In addition, the outcome in assay [7], in assay [8], in assay [9], in [10], in assay [11] and in assay [12] was inactive. Also, the compound was classed as inactive in assay [13], in assay [14], in [15] and in assay [16].
The term AC50 denotes the concentration at which the activity in the assay is half-maximal. For the compound `Clc1ccc(Cl)c(Cl)c1`, the outcome in assay [1], in [3], in [4], in assay [5], in [6] and in assay [7] was inactive. Also, the compound was classed as inactive in [8], in [9], in assay [10], in assay [11], in assay [12] and in assay [17]. Also, the result in assay [14], in assay [15] and in assay [18] was inactive. Moreover, the AC50 in assay [2] is 58.4 µM (active).
For the compound `Oc1ccccc1Cl`, the outcome in assay [1], in [2], in assay [3], in assay [5], in assay [6] and in assay [7] was inactive. The compound was classed as inactive in assay [8], in assay [9], in assay [10], in assay [11], in [12] and in [17]. For the same compound, the compound was classed as inactive in assay [13] and in assay [15].
As for `Clc1ccc(C(c2ccc(Cl)cc2)C(Cl)(Cl)Cl)cc1`, the compound was called inactive in assay [1], in assay [3], in assay [4], in assay [5], in assay [7] and in assay [8]. Also, the call in assay [9], in [10], in assay [11], in [12], in assay [17] and in assay [14] was inactive. Moreover, the compound was classed as inactive in assay [15], in assay [19] and in assay [18]. The AC50 was 4.13 µM (active) in assay [2] and 100 µM (active) in [6].
`N#CC(Br)Br`: the outcome in assay [1], in assay [2], in assay [3], in assay [4], in [5] and in [6] was inactive. For the same compound, the compound was called inactive in assay [7], in [8], in assay [9], in assay [10], in assay [11] and in [12]. The result in assay [13], in [20], in assay [15] and in assay [18] was inactive.
Consider `CC(C)(O)c1cnn2c(-c3ccc(F)c(-c4c(F)cccc4C#N)c3)cnc2n1`, for which the outcome in assay [1], in assay [3], in [4], in assay [5], in assay [6] and in [7] was inactive. Also, the result in assay [8], in assay [11], in assay [12], in assay [15], in [19] and in assay [16] was inactive. Also, the AC50 in assay [2] was 0.137 µM (active); in assay [9], 13.1 µM (active); in assay [10], 8.97 µM (active); in assay [17], 538 nM (active).
`Nc1cc(Cl)cc(C(=O)O)c1Cl`: the compound was classed as inactive in assay [1], in [3], in assay [4], in assay [5], in [6] and in [7]. The compound was called inactive in assay [8], in assay [9], in assay [10], in assay [11], in assay [12] and in [17]. Further, the outcome in assay [14], in [15] and in assay [16] was inactive. For the same compound, the half-maximal activity concentration (AC50) in [2] was 65 µM (active).
Turning to `Cn1cc(-c2ccccc2)c(=O)c(-c2cccc(C(F)(F)F)c2)c1`, the outcome in assay [1], in [3], in [4], in assay [5], in [6] and in [7] was inactive. The compound was classed as inactive in [8], in [9], in [11], in assay [12], in assay [15] and in assay [19]. For the same compound, in [18], the call was inactive. Besides, the results for the AC50 in assay [2] and in assay [10] were 4.31 µM (active) and 100 µM (active), respectively.
